Most compounds without a hit are left out; they make up all but 2.8% or so of the library.
HGIII-sPLA2 inh = Inhibits HGIII-sPLA2 liposome hydrolysis, primary screen; QFRET BODIPY PC-A2 liposome hydrolysis, fluorescence; inhibition, % at 12.2 µM; 370,000 tested, 0.56% active; Q9NZ20;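 active = inhibition above mean plus 3 SD of compounds lying within the high and low control bounds, cut at about 19% in these data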
Target sequence (Q9NZ20 whole entry, looked up): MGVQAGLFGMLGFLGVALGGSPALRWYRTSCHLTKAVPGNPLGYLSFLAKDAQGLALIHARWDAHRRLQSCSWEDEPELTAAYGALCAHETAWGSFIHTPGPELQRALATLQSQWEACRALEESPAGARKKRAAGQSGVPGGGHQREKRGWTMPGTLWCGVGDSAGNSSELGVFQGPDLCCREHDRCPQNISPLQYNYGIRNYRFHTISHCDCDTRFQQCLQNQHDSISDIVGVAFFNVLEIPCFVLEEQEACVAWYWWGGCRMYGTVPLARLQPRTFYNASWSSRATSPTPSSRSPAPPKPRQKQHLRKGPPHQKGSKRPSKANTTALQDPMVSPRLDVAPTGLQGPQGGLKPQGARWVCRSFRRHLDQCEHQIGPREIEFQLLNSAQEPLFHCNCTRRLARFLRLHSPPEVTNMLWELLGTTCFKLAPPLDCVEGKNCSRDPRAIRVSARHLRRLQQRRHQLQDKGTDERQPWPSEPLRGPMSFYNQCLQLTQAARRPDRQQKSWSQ
MsrA act = bovine methionine sulfoxide reductase A activation | purified bovine MsrA, absorbance read-out | 360,000 tested, 0.3% active | activation, % at 10.6 µM | AID 602163; in the data active = activation above about 7.5%
MsrA inh = inhibitors of bovine MsrA; 360,000 tested, 0.75% active; purified bovine MsrA, absorbance read-out; inhibition, % at 15.5 µM
rCAG RNA binder = molecules binding r(CAG) RNA repeats; r(CAG) RNA repeat, TO-PRO-1 dye displacement fluorescence; 370,000 tested, 1.3% active; inhibition, % at 3 µM;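 active = inhibition above the plate cutoff, the mean of all test compounds on that plate plus 3 SD, cut at about 35% in these data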;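 note: higher means more dye released from RNA so lower well fluorescence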
MsrA inh confirm = bovine MsrA inhibition, confirmed; inhibition, % at 15.5 µM; shares compounds with MsrA inh; purified bovine MsrA, absorbance read-out; 2,300 tested, 41% active; AID 651822;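 note: coupled to thioredoxin reductase with NADPH and selenocystamine and DMSO as substrate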
Numbers stand for hits; n = inactive; x = not tested or not shown. Cut-off read from the data, not from the text of the source, unless noted: active = inhibition above about 4.5%; inactive = the rest.

SMILES	HGIII-sPLA2 inh	MsrA act	MsrA inh	rCAG RNA binder	MsrA inh confirm
S=C(NCCCN1CCOCC1)Nc1cccc(Cl)c1	n	n	n	n	x
Cc1cccc(-n2c(O)c(C=Nc3ccccc3O)c3ccccc3c2=O)n1	n	n	n	n	x
CC(=O)N1c2ccc(S(=O)(=O)N3CCC(C(=O)Nc4cc(C)ccn4)CC3)cc2CC1C (configuration not stated)	n	n	n	n	x
COc1ccc(Br)cc1C=NNC(=O)c1ccncc1	n	x	x	n	x
CCOc1cc(/C=C(\CC(=O)O)c2nc3ccccc3s2)ccc1OC	n	n	n	n	x
O=C(N/N=C/c1ccc[nH]1)c1cccnc1	n	n	5.7	n	5.2
CCOC(=O)c1cnn2c(C(F)(F)F)cc(-c3ccccc3)nc12	n	n	n	n	x
COc1ccc(C(C(=O)NC(C)(C)C)n2c(-c3ccc(C(F)(F)F)cc3)nc3ccccc32)cc1 (configuration not stated)	n	x	n	n	x
CC(=O)Nc1ccc(/C=N/Nc2nc3ccccc3[nH]2)cc1	n	n	8.2	n	5.9
N#CC1=C(c2ccccc2)/C(=C/c2ccccc2)OC1=O	n	n	n	n	x
Cc1[nH][nH]c(=O)c1N=Nc1ccccc1Cl	n	n	n	n	x
COC(=O)[C@]12C[C@H](CC(=O)N3CCC(c4ccccc4)CC3)C(=O)N(CCC3=CCCCC3)C1=C[C@H](C1CCCC1)O[C@@H]2C	n	x	x	n	x
COc1ccc(NS(=O)(=O)c2ccc(S(=O)(=O)N(C)C)cc2)cc1S(N)(=O)=O	n	n	n	n	x
Cc1ccc(NC(C)C(=O)N/N=C/c2c[nH]c3ccccc23)cc1 (configuration not stated)	n	n	n	n	x
Cc1c(/C=N/Nc2ccc(F)cc2)c(O)n(C)c(=O)c1C#N	n	n	6.4	n	6.7
Nc1ccc(-c2nc3ccc(N)cc3[nH]2)cc1	n	n	5.5	n	n
COc1cc2nn(-c3ccccc3N)nc2cc1OC	n	n	4.8	n	n
Cc1ccc(C(=O)C2=C(O)C(=O)N(CCCN(C)C)C23C(=O)N(C)c2ccccc23)o1 (configuration not stated)	n	n	5.6	n	6.4
CCOC(=O)N/N=C/c1ccc(N2CCOCC2)s1	n	n	5.3	n	5.7
COc1ccc(N2Cc3ccccc3C2)cc1Cl	n	n	n	n	x
COc1ccccc1C(=O)NCCC(=O)N1CCN(c2ccccc2Cl)CC1	n	n	n	n	x
Cn1c(=O)n(C)c2cc(S(=O)(=O)NCc3ccco3)ccc21	n	n	n	n	x
CN(C)/C=C1\N=C(c2ccc3c(c2)OCO3)OC1=O	n	n	6.1	n	5.7
O=C(OCCN1CCCCC1)C1(c2ccccc2)CCCC1	n	n	n	n	x
Nc1ccc(-c2nc3c(Cl)c(N)ccc3[nH]2)cc1	n	n	5.3	n	n
SMILES	HGIII-sPLA2 inh	MsrA act	MsrA inh	rCAG RNA binder	MsrA inh confirm
C/C(CC(C)C)=N/Nc1ccc([N+](=O)[O-])cc1[N+](=O)[O-]	n	n	11	n	12
COc1ccc(/C=N\N=C2/SC(CC(=O)O)C(=O)N2c2ccc(O)cc2)cc1OC (configuration not stated)	n	n	5.9	n	4.9
COc1cc(/C=N/NC(=S)NCCN2CCOCC2)ccc1O	n	n	7.4	n	5.2
O=S1(=O)N=C(N2CCN(c3ccc(F)cc3)CC2)c2ccccc21	n	n	n	n	x
CCC(C(=O)OC)n1cnc2scc(-c3ccc(C)c(C)c3)c2c1=O (configuration not stated)	n	n	7.5	n	5.3
Nc1ccc2nc(-c3cc(Cl)c(N)c(Cl)c3)[nH]c2c1	n	n	4.8	n	5.6
CCc1ccc(/C=C2\SC(N3CCCC3)=NC2=O)cc1	n	n	4.8	n	n
O=C(NCc1ccc2c(c1)OCO2)c1cc(Cl)ccc1Cl	n	n	n	n	x
BrC(/C=N/Nc1nc(N2CCOCC2)nc(N2CCOCC2)n1)=C/c1ccccc1	n	n	5.5	n	n
CNc1ncc(C(=O)c2ccc(F)cc2)s1	n	n	4.7	n	n
O=C(CSc1nc2c(cnn2-c2ccccc2)c(=O)[nH]1)NCC1CCCO1 (configuration not stated)	n	n	n	n	x
COc1ccc(N2CC(C(=O)N/N=C/c3cc([N+](=O)[O-])ccc3O)CC2=O)cc1 (configuration not stated)	n	n	5.2	n	n
CCN(CC)S(=O)(=O)c1ccc2c(c1)c(=O)c(C(=O)N1CCc3ccccc3C1)cn2C	n	n	n	n	x
CC(=O)c1ccc(N2CCN(C(=O)CCCc3nc4ccccc4s3)CC2)cc1	n	n	5.7	n	n
O=Cc1c(NCCN2CCCC2)c2ccccc2[nH]c1=O	n	n	n	n	x
O=[N+]([O-])c1ccc(CN2CC(N3CCCC3)CS2(=O)=O)cc1 (configuration not stated)	n	n	n	n	x

From PubChem
